# Reference: PubChem BioAssay AID493240 (Broad Institute, 2011)
# In all, about 1,300 compounds went through this assay and about 270 (21%) were called active. Only a sample is shown. Potency and affinity values are given separately. Unmarked numbers belong to inactive results. How the calls were made is not given here.
# Test: cytotoxicity in parental SK-MEL-5 melanoma cells – cell-based, CellTiter-Glo, cherry-picked, set 3, orthogonal assay for MITF inhibitor project, dose response (AID 493240)
# Conditions: SK-MEL-5 viability, ATP luminescence (CellTiter-Glo), 24 h; series mostly up to 35 µM; activity change, negative = viability loss: at the top concentration
row,Structure (SMILES),"activity change, negative = viability loss"
1,O=C(/C=C/c1ccc2c(c1)OCCO2)c1ccccc1,9.59%
2,COc1cccc(/C=C/C(=O)c2ccc3c(c2)OCCO3)c1OC,-13.2%
3,O=C(Nc1nc2ccsc2c(=O)s1)C1CCC1,4.21%
4,O=C(Nc1ccccc1Cl)c1cc(=O)c2ccccc2o1,3.54%
5,Cc1ccc(-c2noc(CN3CCCCC3)n2)cc1,2.86%
6,Cc1cc(C)c2c(N)c(C(=O)N/N=C/c3cccnc3)sc2n1,2.32%
7,Cc1nc2ccc(NC(=O)c3ccco3)cc2nc1C,10.6%
8,COc1cccc(/C=N/NC(=O)c2cccs2)c1,-10.1%
9,CC1Cc2cc(-c3csc(N)n3)ccc2O1 (stereo not given),-10.4%
10,CCCCOc1ccc(-c2ncc([N+](=O)[O-])cn2)cc1,1.91%
11,COC(=O)CSC1=C(C#N)C(=O)NC(c2ccccc2)S1 (stereo not given),-11.5%
12,COc1nc(NC2CCCCC2)nc(NC(C)(C)C)n1,-5.55%
13,Cc1ccc2nc(Cc3ccc(N)cc3)oc2c1,10.2%
14,Cc1nc(NC(=O)/C=C/c2ccccc2)n[nH]1,-31.4%
15,CCCc1ccc(-c2ccc(/C=C/C(=O)O)cc2)nc1,-10.5%
16,[2H]C(CCOS(N)(=O)=O)c1ccc(C(C)(C)C)cc1 (stereo not given),2.67%
17,CC(=O)N(C1CC(C)C(C#N)(C#N)C1(C#N)C#N)N(C)C (stereo not given),1.45%
18,O=C(CC(=O)c1ccccc1)Nc1ccccn1,-3.01%
19,Cc1cccnc1NC(=O)NC(=O)c1ccc(C(C)(C)C)s1,-6.04%
20,COc1ccc(NC(=O)c2cc3ccccc3oc2=O)c(OC)c1,-5.28%
21,NNC(=O)Cn1c(SCc2ccccc2)nc2ccccc21,-2.77%
22,CCCCOc1ccc(-c2nnn(C(C)(C)C(=O)OC)n2)cc1,-8.4%
23,CCSc1nnc(NC(=O)C2CCCCC2)s1,4.55%

row,Structure (SMILES),"activity change, negative = viability loss"
1,COCc1cc(C)nc2sc(C(=O)Nc3ccc(OC)cc3)c(N)c12,14.4%
2,CCN(CC)c1ccc(/C=N/NC(=O)c2cccc(S(=O)(=O)N3CCOCC3)c2)c(O)c1,-8.61%
3,O=C(N/N=C\c1ccc([N+](=O)[O-])o1)C1COc2ccccc2O1 (stereo not given),-18.3%
4,Clc1ccc(-c2noc(CN3CCOCC3)n2)cc1,3.11%
5,COc1ccc(-c2nc3n(c2C)Cc2ccccc2-3)cc1,-11.2%
6,COc1ccc(-c2cc(-c3ccccc3)c(C#N)c(S(C)=O)n2)cc1 (stereo not given),-46.7%
7,CC(C)(C)c1ccc(C(=O)Nc2sc3c(c2C(=O)O)CCC3)cc1,0.132%
8,Cc1ccc(-n2ncc3c(SCC(N)=O)ncnc32)cc1C,7.62%
9,CC(/C=C1\SC(=O)N(CCCC(=O)O)C1=O)=C\c1ccccc1,-4.09%
10,Cc1cc(C)n(CCC(=O)N/N=C/c2c(O)ccc3ccccc23)n1,-39.9%
11,COc1ccc2nc(N3CCN(C(=O)c4ccc([N+](=O)[O-])o4)CC3)sc2c1,-6.21%
12,Cc1cccc(NC(=O)CNC(=O)Cn2ncc(Cl)c(Cl)c2=O)c1C,-31.9%
13,C/C(=N\Nc1nccnc1Cl)c1ccc(O)c(C)c1,-1.97%
14,O=C(c1ccc([N+](=O)[O-])s1)N1CCCc2ccccc21,-14.3%
15,CCOC(=O)c1c(C)[nH]c(C)c1C(=O)COC(=O)c1ccc([N+](=O)[O-])s1,-27.8%
16,CCOC(=O)C(=Cc1ccc(-n2ccnc2)cc1)C(=O)OCC,-27.7%
17,NC(=O)C1CCN(C2=C(NS(=O)(=O)c3ccc(Br)cc3)C(=O)c3ccccc3C2=O)CC1,-30.2%
18,Cc1ccc(C(CNS(=O)(=O)c2ccc(Br)cc2)N2CCN(C)CC2)cc1 (stereo not given),-3.91%
19,Cc1cc(N2CCOCC2)ccc1/C=C\[N+](=O)[O-],-36.5%
20,COc1cc2c(c(OC)c1OC)-c1ccc(N(C)CC(OC)OC)c(=O)cc1[C@@H](NC(C)=O)CC2,3.07%
21,Nc1ccc2c(c1)OC1(CCCC1)O2,-9.31%
22,COc1cc(OC)cc(C(=O)N[C@H](C(=O)Nc2nc3ccccc3[nH]2)C(C)C)c1,-17.1%
23,CN(C)C1CCN(Cc2cc(COCc3ccccc3)c3cccnc3c2O)C1 (stereo not given),-38.2%

row,Structure (SMILES),"activity change, negative = viability loss"
1,Oc1c(CN2CCCC2)cc(COCc2ccccc2)c2cccnc12,-13.9%
2,COc1cccc(NC(=O)c2cc3c(=O)n4ccccc4nc3n(CC(C)C)c2=N)c1,-0.783%
3,Cc1ccc(NC(=O)c2cc3cccc([N+](=O)[O-])c3[nH]2)cc1,-7.95%
4,CCN=c1scc(-c2ccco2)n1/N=C/c1ccc(O)cc1,-7.86%
5,CC(C)CC(=O)/C=C/n1c(=S)oc2ccccc21,-34.5%
6,CCC(=O)Nc1cc2nn(-c3ccc(C)cc3)nc2cc1C,2.93%
7,Cc1cc(N2CCOCC2)n2ncc(-c3ccccc3Cl)c2n1,-5.33%
8,O=C(CCl)N(Cc1cc(=O)[nH]c2ccccc12)c1ccccc1,-28.8%
9,CCNc1nc(N)c(C(=O)c2ccc(Cl)s2)s1,12.4%
10,CN(C)c1ccc(CNc2ccccn2)cc1,10.9%
11,CN(C)c1ccc(NC(=S)c2ccccn2)cc1,-42.3%
12,O=C1c2ccccc2C(=O)c2c1ncn2-c1ccccc1,-48%
13,Cc1c(/C=C/C(=O)c2ccc(Cl)s2)cnn1C,3.62%
14,CC1CN(N=Cc2ccc([N+](=O)[O-])o2)C(=N)O1 (stereo not given),-22.3%
15,C#Cc1cccc(NC(=O)CSc2nnc(-c3ccc(C(F)(F)F)cn3)o2)c1,-9.72%
16,Cc1nc(NCCOc2ccccc2)sc1C(=O)Nc1ccccc1,-18.4%
17,COc1ccc(NC(=O)c2cc(-c3ccccc3Cl)on2)cc1,0.072%
18,CCOC(=O)c1sc(-c2ccccc2)cc1N,-0.468%
19,CCOC(=O)c1cnc2c(ccc3ccccc32)c1N,5.07%
20,Cc1cc(/C(N)=N/OC(=O)Nc2ccc(Cl)cc2)no1,-5.54%
21,COc1ccc(NCc2nc3ccccc3n2C)cc1,-16.6%
22,CC(=O)c1cccc(Nc2nc(-c3cccnc3)cs2)c1,-9.94%
23,CC(C)N1C/C(=C/c2cccnc2)C(=O)/C(=C/c2cccnc2)C1,-39%

row,Structure (SMILES),"activity change, negative = viability loss"
1,CN1C/C(=C/c2cccnc2)C(=O)/C(=C/c2cccnc2)C1,4.84%
2,C=CCn1c(C)cc(C(=O)Cn2ncc(Cl)c(Cl)c2=O)c1C,-18.1%
3,O=C(NC1=NCCS1)C1COc2ccccc2O1 (stereo not given),-31.3%
4,CCC1CCCCN1CCCNC(=O)c1cn(CC)c2ccc(S(=O)(=O)N(C)C3CCCCC3)cc2c1=O (stereo not given),-0.846%
5,Cc1c(C(=O)N(CCO)Cc2ccccc2)oc2c(F)cccc12,-10.7%
6,COc1cc2ccccc2cc1C(=O)Nc1ccc(N2CCN(C)CC2)cc1,2.4%
7,COc1c(C)cccc1C(=O)Nc1ccc(N2CCN(S(C)(=O)=O)CC2)cc1,-1.04%
8,Cc1ccc(-c2nc(-c3ccncc3)no2)cc1C,-17.9%
9,CCOc1ccc(NC(=O)c2ccc3snnc3c2)cc1,-0.311%
10,Nc1ccccc1SC1CC(=O)N(c2ccc3c(c2)OCCO3)C1=O (stereo not given),-5.81%
11,O=C(O)c1ccc(C(=O)Nc2ccc(F)cc2)cc1,-7.29%
12,O=C(Nc1ccc([N+](=O)[O-])cc1)c1ccccc1,6.09%
13,COc1ccc2c(C)nc(Nc3nc(-c4ccccc4)cc(=O)[nH]3)nc2c1,-25.4%
14,O=C(Cn1cc(/C=C\[N+](=O)[O-])c2ccccc21)Nc1ccccc1,-48.7%
15,Oc1cc(NCc2cccnc2)ccc1-c1nc2ccccc2o1,-11.7%
16,NCCN1C(=O)S/C(=C\c2ccc3c(c2)OCO3)C1=O,-12.1%
17,O=C(COC(=O)C1=COCCO1)Nc1c(F)cccc1F,6.41%
18,N=c1n(CC(=O)c2ccc([N+](=O)[O-])cc2)c2ccccc2n1Cc1ccccc1,-17.9%
19,O=C(C[n+]1cccc2ccccc21)c1ccc([N+](=O)[O-])cc1,-22.8%
20,Cc1ccccc1Cn1c(=N)n(CC(=O)c2ccc([N+](=O)[O-])cc2)c2ccccc21,-79.6%
21,N=c1n(CC(=O)c2ccc([N+](=O)[O-])cc2)c2ccccc2n1Cc1ccccc1Cl,-29.3%
22,CC(NC(=O)C12CC3CC(CC(C3)C1)C2)C(=O)NN=Cc1ccc([N+](=O)[O-])o1 (stereo not given),-22%
23,Cc1ccc(-n2nnnc2Sc2nc([N+](=O)[O-])nn2C)c(C)c1,-15.4%

row,Structure (SMILES),"activity change, negative = viability loss"
1,O=C(O)c1cccc(COc2ccccc2Cl)c1,-19.5%
2,COc1ccc(O)c(/C=N/NC(=O)c2ccc(CSc3nc(C)cc(C)n3)cc2)c1,-14.4%
3,O=C(COc1ccc2c(c1)CCC2)N1CCc2ccccc21,-5.75%
4,O=S(=O)(c1ccc(F)cc1)c1snnc1-c1ccccc1,-23.4%
5,COC(=O)c1ccc(Nc2cc(C)nc3ccc(C)cc23)cc1,-11.8%
6,CCOc1ccc2nc(C)cc(Nc3cccc([N+](=O)[O-])c3)c2c1,-33.6%
7,COc1ccc(NC(=O)CCC(=O)N/N=C/c2ccc([N+](=O)[O-])s2)cc1,-48.4%
8,COc1ccc(NC(C)C(=O)N/N=C/c2ccc([N+](=O)[O-])s2)cc1 (stereo not given),-41.7%
9,O=[N+]([O-])c1c(NCCCO)cc(Sc2ccc(Cl)cc2)c2nonc12,-31.4%
10,O=C(NCc1ccccc1)C(=O)Nc1cccc(C(=O)O)c1,-1.43%
11,O=C(NC1CCCCC1)C(c1cccnc1)N(C(=O)CCl)c1ccc(F)cc1 (stereo not given),-20.8%
12,O=C(c1cc2ccccc2oc1=O)N(Cc1ccccc1)C1CCS(=O)(=O)C1 (stereo not given),4.69%
13,O=C(NC1CCCCC1)C(c1cccnc1)N(C(=O)CCl)c1cccc(Cl)c1 (stereo not given),-3.27%
14,CC(=O)NC1=C(N(C)C2CCS(=O)(=O)C2)C(=O)c2ccccc2C1=O (stereo not given),-33.7%
15,CCC(=O)NC(c1ccccc1OC)c1ccc2cccnc2c1O (stereo not given),-31.5%
16,Cc1ccc(C(=O)c2no[n+]([O-])c2C(=O)c2ccc(C)cc2)cc1,-2.85%
17,Cc1ccc(NC(=O)C2CCN(S(=O)(=O)c3c(C)noc3/C=C/c3ccco3)CC2)nc1,-24.4%
18,Cc1[nH]nc(Nc2ccc(Br)cc2)c1[N+](=O)[O-],-19.7%
19,CC(C)(C)c1ccc(-c2noc(CCC(=O)NCC3CCCO3)n2)cc1 (stereo not given),-3.92%
20,Cn1cccc1-c1cc(C(=O)N/N=C/c2cc(Br)ccc2O)[nH]n1,-8.57%
21,O=C(CCCCC(=O)NN=Cc1ccccc1O)NN=Cc1ccccc1O,-10.5%
22,O=C(N/N=C/c1cc(Br)ccc1O)c1ccncc1,-10%
23,Oc1ccccc1/C=N/Nc1cccc2cccnc12,-8.91%
